# From paper doi:10.1101/2024.03.05.583629
# Target: pT7_6His-AlfaTag-HOXD13 (human, UniProt P35453 263-343)
# Assay: PADIT-seq
# Settings: dsDNA, one strand shown
# pT7_6His-AlfaTag-HOXD13, sequence (P35453 263-343): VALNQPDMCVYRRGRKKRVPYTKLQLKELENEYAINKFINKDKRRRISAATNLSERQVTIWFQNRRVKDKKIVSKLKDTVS
row,Sequence,binding signal
1,CTCGAGGATATCAAGATCTGGCCTCGGCTTTTTAAGTGGAACCTCTAGCTAGCCGACTCACTATAGGGATAATCGCCCTGAGCAAAGACC,1.17 ± 0.094 log2FC
2,CTCGAGGATATCAAGATCTGGCCTCGGCCGCCCAAGCGGAACCTCTAGCTAGCCGACTCACTATAGGGATAATCGCCCTGAGCAAAGACC,-0.698 ± 0.123 log2FC
3,CTCGAGGATATCAAGATCTGGCCTCGGCCTTTTATTAGGAACCTCTAGCTAGCCGACTCACTATAGGGATAATCGCCCTGAGCAAAGACC,3.32 ± 0.0849 log2FC
4,CTCGAGGATATCAAGATCTGGCCTCGGCCGCCCAACTGGAACCTCTAGCTAGCCGACTCACTATAGGGATAATCGCCCTGAGCAAAGACC,-1.02 ± 0.119 log2FC
5,CTCGAGGATATCAAGATCTGGCCTCGGCGTTTTACAAGGAACCTCTAGCTAGCCGACTCACTATAGGGATAATCGCCCTGAGCAAAGACC,3.54 ± 0.0799 log2FC
6,CTCGAGGATATCAAGATCTGGCCTCGGCGGTTTAAAAGGAACCTCTAGCTAGCCGACTCACTATAGGGATAATCGCCCTGAGCAAAGACC,1.97 ± 0.078 log2FC
7,CTCGAGGATATCAAGATCTGGCCTCGGCCGCCCAACAGGAACCTCTAGCTAGCCGACTCACTATAGGGATAATCGCCCTGAGCAAAGACC,-0.724 ± 0.117 log2FC
8,CTCGAGGATATCAAGATCTGGCCTCGGCTTTTTAAACGGAACCTCTAGCTAGCCGACTCACTATAGGGATAATCGCCCTGAGCAAAGACC,1.28 ± 0.101 log2FC
9,CTCGAGGATATCAAGATCTGGCCTCGGCAAGGTAAAAGGAACCTCTAGCTAGCCGACTCACTATAGGGATAATCGCCCTGAGCAAAGACC,-0.357 ± 0.0936 log2FC
10,CTCGAGGATATCAAGATCTGGCCTCGGCTTTTTATTAGGAACCTCTAGCTAGCCGACTCACTATAGGGATAATCGCCCTGAGCAAAGACC,3.3 ± 0.0796 log2FC
11,CTCGAGGATATCAAGATCTGGCCTCGGCGTATTAAAAGGAACCTCTAGCTAGCCGACTCACTATAGGGATAATCGCCCTGAGCAAAGACC,2.14 ± 0.0726 log2FC
12,CTCGAGGATATCAAGATCTGGCCTCGGCCGCATAAAAGGAACCTCTAGCTAGCCGACTCACTATAGGGATAATCGCCCTGAGCAAAGACC,1.46 ± 0.0793 log2FC
13,CTCGAGGATATCAAGATCTGGCCTCGGCTTTTTAGGGGGAACCTCTAGCTAGCCGACTCACTATAGGGATAATCGCCCTGAGCAAAGACC,1.5 ± 0.0951 log2FC
14,CTCGAGGATATCAAGATCTGGCCTCGGCTTTCTAAAAGGAACCTCTAGCTAGCCGACTCACTATAGGGATAATCGCCCTGAGCAAAGACC,-0.511 ± 0.118 log2FC
15,CTCGAGGATATCAAGATCTGGCCTCGGCGTTTTAGAGGGAACCTCTAGCTAGCCGACTCACTATAGGGATAATCGCCCTGAGCAAAGACC,1.24 ± 0.114 log2FC
16,CTCGAGGATATCAAGATCTGGCCTCGGCACTGTAAAAGGAACCTCTAGCTAGCCGACTCACTATAGGGATAATCGCCCTGAGCAAAGACC,1.95 ± 0.0803 log2FC
17,CTCGAGGATATCAAGATCTGGCCTCGGCGGGCCACGCGGAACCTCTAGCTAGCCGACTCACTATAGGGATAATCGCCCTGAGCAAAGACC,-1.1 ± 0.106 log2FC
18,CTCGAGGATATCAAGATCTGGCCTCGGCAGGCTAAAAGGAACCTCTAGCTAGCCGACTCACTATAGGGATAATCGCCCTGAGCAAAGACC,-0.781 ± 0.0984 log2FC
19,CTCGAGGATATCAAGATCTGGCCTCGGCCGTATAAAAGGAACCTCTAGCTAGCCGACTCACTATAGGGATAATCGCCCTGAGCAAAGACC,2.31 ± 0.0858 log2FC
20,CTCGAGGATATCAAGATCTGGCCTCGGCATTTTAGCGGGAACCTCTAGCTAGCCGACTCACTATAGGGATAATCGCCCTGAGCAAAGACC,0.146 ± 0.1 log2FC
21,CTCGAGGATATCAAGATCTGGCCTCGGCGGCTTAAAAGGAACCTCTAGCTAGCCGACTCACTATAGGGATAATCGCCCTGAGCAAAGACC,-0.00793 ± 0.0839 log2FC
22,CTCGAGGATATCAAGATCTGGCCTCGGCTAATTAAAAGGAACCTCTAGCTAGCCGACTCACTATAGGGATAATCGCCCTGAGCAAAGACC,2.92 ± 0.0818 log2FC
23,CTCGAGGATATCAAGATCTGGCCTCGGCATTTTAATGGGAACCTCTAGCTAGCCGACTCACTATAGGGATAATCGCCCTGAGCAAAGACC,2.51 ± 0.077 log2FC
24,CTCGAGGATATCAAGATCTGGCCTCGGCAGTATAAAAGGAACCTCTAGCTAGCCGACTCACTATAGGGATAATCGCCCTGAGCAAAGACC,1.92 ± 0.0665 log2FC
25,CTCGAGGATATCAAGATCTGGCCTCGGCGTTTTAAAGGGAACCTCTAGCTAGCCGACTCACTATAGGGATAATCGCCCTGAGCAAAGACC,2.48 ± 0.082 log2FC
26,CTCGAGGATATCAAGATCTGGCCTCGGCCTTTTAGGGGGAACCTCTAGCTAGCCGACTCACTATAGGGATAATCGCCCTGAGCAAAGACC,1.1 ± 0.083 log2FC
